Laboratory results from PubChem BioAssay AID720526 (National Center for Advancing Translational Sciences (NCATS), 2013).
Records with an inconclusive call do not appear. Values without a mark were called inactive. Calls of active or inactive are those of the source. Calls come from the whole dose curve; as a rule, active = well fitted activation curve with a large enough effect; inconclusive = small, poorly fitted or top-dose-only effect; inactive = no such curve, though single readings can be large or run the other way.

Experiment: qHTS Assay for NPC1 Promoter Activators: Hit Validation Using Renila Luciferase Read-Out for NPC1; for activity change, positive = activation: % of control where 0% means no effect
Conditions: Huh7 NPC1 promoter-luciferase reporter, luminescence, 24 h; series mostly up to 76.9 µM; activity change, positive = activation: at the top concentration
Outline: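 Huh7 cells stably carrying NPC promoter-luciferase reporter, exposed to compound for 24 h at 37 deg C. Luminescence read 10 min after adding luciferase detection reagent at room temperature.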
Potency is the fitted concentration of half-maximal effect.

Structure (SMILES)	activity change, positive = activation [%]	Potency
CCOC(=O)C1(Cc2cccc(Cl)c2)CCCN(C(=O)CCSC)C1 (centres undefined)	-3	
C=CCn1c(C)nnc1SCC(=O)Nc1nccs1	6.19	
COc1ccc(-n2cc(-c3ccc(Cl)cc3)[nH]c2=S)cc1	0.504	
CC(=O)[C@@H]1[C@@H](C(=O)c2ccc(C)cc2)[C@]2(C(=O)Nc3ccccc32)[C@H]2C=Cc3cc(F)ccc3N12	6.88	
CCCNC(=O)C1CCN(S(=O)(=O)c2ccc3[nH]c(=O)ccc3c2)CC1	14.4	
Nc1ccc(C(=O)Nc2ccccc2N)cc1		16.4 µM (active)
CCOC(=O)c1csc(COc2ccc(OC)cc2)n1	-7.41	
Cc1ccc(S(=O)(=O)N2CCN(c3cnn(C)c(=O)c3Cl)CC2)cc1	-6.07	
CCCCc1cc(=O)oc2cc(OCC(=O)N3CCOCC3)ccc12	7.43	
Cc1ccc(N=Cc2sc(O)c3ccccc23)c(C)c1	-14.6	
Nc1c(N(CCO)C(=O)/C=C/c2ccco2)c(=O)[nH]c(=O)n1Cc1ccccc1	13.3	
COc1cccc(NC(=O)CN2C(=O)CSc3ccc(S(=O)(=O)N4CCC(C)CC4)cc32)c1	-64	
COCC1CCN(C(=O)c2ccc3oc(Cc4ccccc4)nc3c2)C1 (centres undefined)	-18.2	
CCCCn1c(Nc2ccc(OC)cc2)nc2ccccc21	-4.57	
COC(=O)c1cn(NC(=O)C2CCCCC2)c(=O)c2ccccc12	8.18	
Cc1ccc(NC(=O)Nc2cccc3ccccc23)cc1	-1.3	
O=C(CSc1nnc(Cc2cc(=O)[nH]c(=O)[nH]2)n1-c1ccc(Cl)cc1)NC1CCCC1	-6.19	
FC(F)(F)c1ccc(Nc2nnnc3ccccc23)cc1	-69	
CC1(C)CC(=O)c2c(O)c(-c3ccccc3)c(=O)n(-c3ccccc3)c2C1	18.9	
CN(C)/C=N/c1c(C#N)cnn1-c1nc2ccccc2s1	-0.131	

Structure (SMILES)	activity change, positive = activation [%]	Potency
Cc1ccccc1NC(=O)Cc1nc(COC(=O)CC(C)c2ccccc2)cs1 (centres undefined)	-2.66	
CCOC(=O)c1cc2sccc2n1CC(=O)N1CCCc2ccccc21	0.273	
COC(=O)c1ccccc1S(=O)(=O)NNC(=O)Nc1ccccc1	-8.36	
COc1ccc(/C=C\c2onc(C)c2S(=O)(=O)N2CCC(C(=O)NCCC(C)C)CC2)cc1	-44.7	
COc1ccccc1NC(=S)NCc1ccc(Cl)cc1	5.09	
Cn1c(CCN2CCN(c3ccccc3)CC2)nc2cc(NC(=O)c3ccco3)ccc21	-43.4	
O=C(NCCc1ccccc1)c1cc2ncc(Br)cn2n1	-3.26	
Cc1ccc(N(O)C(=O)NCCCCNC(=O)N(O)c2ccc(C)cc2)cc1	4.31	
Cc1cccc(C)c1NC(=O)Nc1cccs1	-0.0994	
CCOc1cc(C(=O)N=c2sccn2C)ccc1OC(F)F	-3.64	
COC(=O)c1sccc1NC(=S)OC	5.09	
O=C(CCNC(=O)c1ccc(Br)o1)NCc1ccc(Cl)cc1	2.26	
COc1ccccc1CNC(=O)COc1ccc(C)cc1	8.49	
Cc1ccc(C#N)c(SCC(=O)Nc2nccs2)n1	-7.61	
Cc1noc(/C=C/N(C)C)c1S(=O)(=O)N1CCCC(C(=O)N2CCCCC2)C1 (centres undefined)	10.9	
O=CN1CCN(C(=O)c2ccccc2Cl)CC1	-1.02	
CC1CN(C(=O)c2ccncc2)CC(C)O1 (centres undefined)	-24.2	
O=C(NCCc1c[nH]c2ccccc12)C(=O)NCC(c1ccco1)N1CCN(c2ccccc2F)CC1 (centres undefined)	-31.8	
Fc1ccc(-c2nc3nc4ccccc4nc3n2Cc2ccco2)cc1	-99.6	
